Data from PubChem BioAssay (Tox21).
Inconclusive results are not listed. Unmarked numbers belong to inactive results. Activity calls are given as the source filed them. The call rests on the fitted dose curve; in most records, active means well fitted inhibition curve with a large enough effect in the signal ratio in the repeat runs; inconclusive means weak or mixed curves, or effect the other way; inactive means flat fitted curve, though single readings scatter; the % refers to the signal ratio.

Test: qHTS assay for small molecule disruptors of the mitochondrial membrane potential (AID 720635)
Conditions: HepG2 mitochondrial membrane potential, Mito-MPS dye ratio; series mostly up to 83.2 µM; ratio activity, negative = MMP loss: at the top concentration
Excerpt: U.S. Tox21 Program National Center for Advancing Translational Sciences [NCATS] NIH Chemical Genomics Center [NCGC] U.S. Environmental Protection Agency [EPA] National Institutes of Environmental Health Sciences [NIEHS] National Toxicology Program [NTP] U.S. Food and Drug Administration [FDA] Tox21 Assay Overview: Mitochondrial membrane potential (MMP), one of the parameters for mitochondrial function, is generated by mitochondrial electron transport chain that creates an electrochemical gradient by a series of redox reactions. This gradient drives the synthesis of ATP, a crucial molecule for various cellular processes. Measuring MMP in living cells is commonly used to assess the effect of chemicals on mitochondrial function. […] The dye accumulates in the mitochondria of healthy cells as aggregates, with red fluorescence. The mitochondrial potential collapses and the dye can no longer accumulate in the mitochondria and remains in the cytoplasm in monomers, with green fluorescence.
Tox21 Assay Protocol Summary: 2,000 HepG2 cells in 5 uL/well were dispensed into black, clear-bottom 1536-well plates using a Multidrop Combi (Thermo Scientific) dispenser. The assay plates were incubated overnight at 37C to allow cells to attach to the wells, followed by the transfer of 23 nL compound or DMSO vehicle by a pin tool (Kalypsys). The plates were incubated for 1 hr at 37C and 5% CO2, followed by the addition of 5 uL of 2X Mito-MPS dye (BD Biosciences) into each well using Flying Reagent Dispenser (Aurora Discovery) and then following 30 min incubation at 37C. Fluorescence intensity (490nm excitation and 535nm emission for monomers; and 540nm excitation and 590nm emissions for aggregates) was measured using an Envision plate reader.
On the % scale 0 is the no-effect control and ±100 the full control effect; potency means the concentration at half of the fitted maximal effect.

Row | SMILES | ratio activity, negative = MMP loss | Potency
1 | CC(C)(c1ccc(Oc2ccc3c(c2)C(=O)OC3=O)cc1)c1ccc(Oc2ccc3c(c2)C(=O)OC3=O)cc1 | -17.7% | 
2 | CCCCCCCCCCCCOC(C)=O | 8.86% | 
3 | NC(=O)NC(=O)Cc1ccccc1 | 11% | 
4 | C=C(C)C(=O)OCCCCCCOC(=O)C(=C)C | 9.67% | 
5 | O=C(Oc1ccccc1C(=O)O)c1ccccc1O | 4.66% | 
6 | CO/N=C(/C(=O)N[C@@H]1C(=O)N2C(C(=O)O)=C(Cn3nnc(C)n3)CS[C@H]12)c1csc(N)n1 | -12.1% | 
7 | O=C(CN1CCN(Cc2ccc3c(c2)OCO3)CC1)N1c2ccccc2Sc2ccccc21 | 15.2% | 
8 | O=C(O)c1ccccc1C(=O)Nc1ccc(S(=O)(=O)Nc2nccs2)cc1 | -7.83% | 
9 | CO[Si](CCCCl)(OC)OC |  | 60.2 µM (active)
10 | COc1ccc(/C=N/NC(=O)c2ccncc2)cc1OC | -11.6% | 
11 | CCCCCCCCCCCCC1CO1 (stereo not given) | -17.7% | 
12 | O=P(O)(O)OCC(O)CO (stereo not given) | -3.43% | 
13 | CC(=O)c1ccc2c(c1)CCCC2 | -7.33% | 
14 | CC(C)COC(=O)COc1ccc(Cl)cc1Cl | 10.8% | 
15 | Cc1ccccc1C | 14.5% [at 95.3 µM] | 
16 | O=C(O)C(=O)Nc1cccc(-c2nn[nH]n2)c1 | -4.89% | 
17 | CCC1COC(=O)O1 (stereo not given) | 33.2% | 
18 | Cc1nc(C)nc(N2C[C@@H](C)N(c3ccnc([C@@H](C)O)n3)[C@@H](C)C2)n1 | -10.9% | 
19 | Cc1cc(O)c2c(c1)C(=O)c1cccc(O)c1C2=O |  | 11.9 µM (active)
20 | CCCCCCCCCCCCC | 13.5% | 

Row | SMILES | ratio activity, negative = MMP loss | Potency
21 | Cc1nc([N+](=O)[O-])cn1-c1ccc([N+](=O)[O-])cc1 | 19% | 
22 | CCC(O)C(C)(C)C (stereo not given) | 8.38% [at 95.3 µM] | 
23 | COCCOCCOCCOC | 27.6% | 
24 | Cc1cc(C)cc([N+](=O)[O-])c1 | 11.8% [at 95.3 µM] | 
25 | C=CCOCC(CO)(COCC=C)COCC=C | 10.7% | 
26 | FC(F)(F)/C(=N\OCC1OCCO1)c1ccc(Cl)cc1 | -18.3% | 
27 | c1ccc(CNc2ncnc3nc[nH]c23)cc1 |  | 54.5 µM (active)
28 | COc1cc2c3cc1Oc1cc(ccc1O)C[C@@H]1c4c(cc(OC)c(O)c4Oc4ccc(cc4)C[C@@H]3N(C)CC2)CC[N+]1(C)C | 24.3% | 
29 | CCCCCCCCC(=O)OCC | 3.02% | 
30 | COC(=O)CCC(=O)O | -9.62% | 
31 | O=C(/C=C/c1ccccc1)NCCO | -29.4% | 
32 | C=COCCOCCOC=C | 21.9% | 
33 | Nc1cc(C(=O)O)ccc1Cl | -14.6% | 
34 | O=C(O)CCNC(=O)c1ccccc1 | -16% | 
35 | C[Si]1(C)N[Si](C)(C)N[Si](C)(C)N1 |  | 27.3 µM (active)
36 | O=C(c1ccc2c(c1)C(=O)OC2=O)c1ccc2c(c1)C(=O)OC2=O | 10.6% | 
37 | O=C1OC(=O)c2cc(Oc3ccc4c(c3)C(=O)OC4=O)ccc21 | 9.46% | 
38 | C=CCCCCCCCCCCC | -12.5% [at 8.08 µM] | 
39 | Nc1ccc(S(=O)(=O)Nc2ccccn2)cc1 | -19.7% [at 39.1 µM] | 
40 | CCC(C)(C)C1CCC(=O)CC1 | 7.8% | 
